# Sampled rows, rich in hits. Any-hit rate of the full collection: about 21%.
# Gal4-VP16 FLuc: Gal4-VP16 reporter inhibition counter-screen. Drosophila S2 Gal4-VP16 UAS-luciferase, luminescence, 20 h. Potency, µM (top dose mostly 53.6 µM), without a hit: top-dose activity, negative = inhibition, most hits filed as inhibitors. actives 3.5% (n = 310,000);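 note: Gal4-VP16 expression switched on by copper sulfate through the metallothionein promoter; potency is the fitted concentration of half-maximal effect; nearly all actives have a fitted effect of over 50% in size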
# ELG1 repair inh: ELG1-dependent DNA repair inhibition; HEK293T ELG1-luciferase reporter, luminescence, 16 h; DNA damage induced by 5-fluorouridine; Potency, µM (doses to about 46.1 µM), inactives show at the top dose activity change, negative = inhibition, most hits filed as inhibitors; actives 2.3% (n = 330,000); AID 504467; note: potency is the fitted concentration of half-maximal effect; nearly all actives have a fitted effect of over 55% in size
#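 Overnight (16 hr) co-exposure of 2,000 cells/well to 5-fluorouridine and compound at 37 °C preceded detection. Luciferase was quantified via ONE-Glo luminescence; loss of signal denotes inhibition.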
# IL1B secr inh: inflammasome signaling inhibition, IL-1 beta readout; THP-1 LPS/ATP IL-1B secretion, AlphaLISA, 16 h; active compounds read low; activity change, % at 57.5 µM; actives 4.7% (n = 360,000); in the data active = activity change below about -50%; inconclusive = mostly about -30% to -49%
#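 THP-1 cells pretreated 1 hr with compounds (up to 57.5 uM final), then stimulated with LPS (250 ng/mL final) plus ATP (1.25 mM final); secreted IL-1B measured by AlphaLISA after 16 hr, decreased signal indicating inhibition.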
# DT40 TDP1 no CPT: qHTS for Inhibitors of human tyrosyl-DNA phosphodiesterase 1 (TDP1): qHTS in cells in absence of CPT | actives 15% (n = 420,000) | Potency, µM (series often up to 46.2 µM), for the others: top-dose activity change, negative = growth inhibition, usual class: inhibitors | AID 686978, 2013 | DT40 Tdp1-/- hTDP1 cells, no CPT, ATP luminescence, 48 h; note: potency is the fitted concentration of half-maximal effect; nearly all actives have a fitted effect of over 55% in size
#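 DT40 Tdp1-/-;hTDP1 cells, no CPT (DMSO vehicle only), 400 cells/well; compounds pin-transferred; ≥48 hr, 37 °C; CellTiter-Glo 30 min RT dark, luminescence read.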
# TDP1 cell CPT: DT40-hTDP1 cell growth loss with CPT; chicken DT40 Tdp1-/-;hTDP1 cells + 20 nM CPT, ATP luminescence, 48 h; Potency, µM (top dose mostly 46.2 µM), for inactives: at the highest dose activity change, negative = growth inhibition, actives largely listed as inhibitors; actives 12% (n = 420,000); AID 686979; note: potency is the fitted concentration of half-maximal effect; nearly all actives have a fitted effect of over 55% in size
#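 Cell growth measured by CellTiter-Glo luminescence after a minimum 48 h, 37 C compound exposure with 20 nM CPT in Tdp1-knockout DT40 cells stably expressing hTDP1, seeded 400/well; qHTS titration format.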
# RORgamma inh: ROR gamma (mouse) transcription inhibition; Potency, µM (titrated, usually from 53.6 µM), for inactives: top-dose activity change, negative = inhibition, actives largely listed as inhibitors; AID 2551; Drosophila S2 Gal4-RORgamma UAS-luciferase reporter, 20 h; actives 5.4% (n = 310,000); note: potency is the fitted concentration of half-maximal effect; nearly all actives have a fitted effect of over 60% in size
# Target sequence (P51450 whole entry, looked up, the tested form may be a part): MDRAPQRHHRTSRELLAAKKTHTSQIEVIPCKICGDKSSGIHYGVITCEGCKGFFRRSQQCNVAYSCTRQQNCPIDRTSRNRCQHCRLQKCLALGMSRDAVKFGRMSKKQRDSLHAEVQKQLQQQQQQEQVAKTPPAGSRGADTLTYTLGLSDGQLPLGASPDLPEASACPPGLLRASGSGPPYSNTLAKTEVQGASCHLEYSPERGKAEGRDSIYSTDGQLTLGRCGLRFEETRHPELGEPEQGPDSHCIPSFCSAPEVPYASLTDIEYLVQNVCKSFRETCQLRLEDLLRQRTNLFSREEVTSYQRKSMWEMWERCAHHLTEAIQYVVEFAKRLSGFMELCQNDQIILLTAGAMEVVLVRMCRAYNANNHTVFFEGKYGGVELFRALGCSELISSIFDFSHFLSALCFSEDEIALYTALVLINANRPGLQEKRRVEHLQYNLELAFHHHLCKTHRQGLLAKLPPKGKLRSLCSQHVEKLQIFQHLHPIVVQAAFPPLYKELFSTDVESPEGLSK
#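 Luminescence from a UAS-regulated Photinus luciferase reporter in stably transfected Drosophila Schneider cells is measured; decreased signal marks ROR gamma inhibition. Fusion expression is induced by 700 uM copper sulfate for 20 hr.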
# An asterisk follows results filed as active; ? = inconclusive; / = not tested or not shown. Unless noted, calls come from the whole dose curve; as a rule, active = well fitted curve in the direction sought with a large enough effect; inconclusive = small, poorly fitted or top-dose-only effect, or another doubt; inactive = no such curve, though single readings can be large; an effect the other way counts as inactive or inconclusive. % is set by controls: 0 for no effect and ±100 for the full control effect.
SMILES,Gal4-VP16 FLuc,ELG1 repair inh,IL1B secr inh,DT40 TDP1 no CPT,TDP1 cell CPT,RORgamma inh
O=C(c1ccco1)N1CCC2(CC1)CN(Cc1cc(C(F)(F)F)cc(C(F)(F)F)c1)C2,-5.8%,/,/,-25.3%,-29.6%,35.8%
N#Cc1c(-c2cccs2)cc(-c2ccccn2)nc1N,7.94µM*,?,-11.2,5.8µM*,5.8µM*,?
O=C(c1ccco1)N1CCc2[nH]nc(-c3ccc(Cl)cc3)c2C1,3.0%,?,-72.0*,-26.4%,-37.3%,37.4%
Cc1c(CC(=O)O)c(=O)oc2c(C)c(OCc3ccc(F)cc3Cl)ccc12,3.9%,?,27.6,27.0%,-7.1%,-9.1%
Cc1noc(C)c1COC(=O)c1cc(S(=O)(=O)N2CCOCC2)ccc1F,/,5.7%,-4.7,-26.6%,-9.2%,/
Cn1c2c(c(=O)n(C)c1=O)C(NS(=O)(=O)c1ccccc1)(C(F)(F)F)C(=O)N2 (configuration not stated),-1.0%,1.9%,36.7,1.3%,-10.0%,-25.0%
COc1ccc(NC(C)C(=O)N/N=C/c2c(O)ccc3ccccc23)cc1 (configuration not stated),3.55µM*,?,144.1,5.8µM*,4.61µM*,1.58µM*
CCCCC/C=C\C/C=C\C/C=C\C/C=C\CCCCCC(=O)NCC(=O)O,-14.1%,/,/,/,/,7.2%
Cc1cccc(C)c1NC(=O)C(=O)NCC(c1ccc2c(c1)OCO2)N1CCOCC1 (configuration not stated),/,/,/,-4.5%,4.7%,/
COCCn1c(C)cc(O)c(C(c2ccccc2)N2CCN(C)CC2)c1=O (configuration not stated),/,/,/,0.6%,-0.9%,/
O=C(NC(=S)Nc1ccccn1)c1ccc([N+](=O)[O-])cc1,11.2µM*,?,0.0,-24.4%,-12.2%,5.01µM*
O=C(Nc1ccc2c(c1)OCO2)c1cc(C2CCCCN2C(=O)c2ccc3c(c2)CCO3)on1 (configuration not stated),/,/,-12.6,25.9µM*,25.9µM*,/
Cc1ccccc1CN1CCCC(C(=O)Nc2ccc(-c3ccn[nH]3)cc2)C1 (configuration not stated),-2.4%,-8.6%,?,?,16.4µM*,38.8%
O=C(CSc1nnc(NC2CCCCC2)s1)Nc1ccc2c(c1)C(=O)c1ccccc1C2=O,-20.5%,?,-29.7,?,?,?
C=C(C(=O)c1ccccc1)C(NC(C)(C)C)c1ccccc1 (configuration not stated),/,/,-101.5*,2.31µM*,2.06µM*,/
CN(C(=O)c1ccc(NC(=O)Cc2ccc(NC(=O)C3CCN(C(=O)C4CCCCC4)CC3)cc2)cc1)C1CC1,/,13.0%,-61.4*,?,?,/
Cc1cc(C(=O)N2CCc3ccccc32)n(-c2ccccc2)n1,15.9%,-16.4%,36.1,18.4µM*,?,-28.3%
CCC(C(=O)NC1CCCCCC1)n1nc(C)c2c(C)n(-c3ccccc3)nc2c1=O (configuration not stated),3.0%,-17.7%,0.0,?,?,23.0%
Cc1ccnc(NC(=O)C2CCC(CNc3c(N4CCCC4)c(=O)c3=O)CC2)c1 (configuration not stated),-11.7%,?,-66.9*,?,-1.5%,5.4%
CCCC(=O)N1CCCC(C(=O)c2ccc(OC)c(OC)c2)C1 (configuration not stated),-3.5%,0.4%,15.7,3.3%,6.9%,-6.6%
CNc1ccc(Br)cc(C(=O)/C=C/c2ccc(OC)cc2OC)c1=O,-17.0%,?,?,14.6µM*,9.2µM*,-38.6%
CCN(CC)CCC(=O)N1C/C(=C/c2ccccc2)C(=O)/C(=C\c2ccccc2)C1,/,/,-99.2*,3.66µM*,1.84µM*,/
CC(=O)N(Cc1cc2ccccc2[nH]c1=O)c1ccc(C)cc1,-5.2%,-0.5%,-4.6,?,?,23.6%
CN(C(=O)CN1CCN(c2cc(-c3ccc(-c4ccccc4)cc3)ncn2)CC1)c1ccccc1,/,/,-14.9,?,23.1µM*,/
Cc1cc2cc(CN(CC3CCCO3)C(=S)NCc3ccco3)c(=O)[nH]c2cc1C (configuration not stated),-10.4%,?,-75.2*,16.4µM*,?,34.4%
SMILES,Gal4-VP16 FLuc,ELG1 repair inh,IL1B secr inh,DT40 TDP1 no CPT,TDP1 cell CPT,RORgamma inh
COc1ccccc1NC(=O)C(=O)N1N=C(C(C)C)CC1(O)C(F)(F)F (configuration not stated),?,0.1%,8.4,5.0%,-0.9%,10µM*
Fc1ccc(-c2csc3ncnc(N4CCN(Cc5ccccc5)CC4)c23)cc1,-0.6%,-4.9%,9.0,14.6µM*,20.6µM*,-2.7%
CC(NCc1ccc(OCc2ccc(Cl)cc2)cc1)C(O)c1ccccc1 (configuration not stated),?,0.6%,-102.9*,?,14.6µM*,35.5µM*
O=C(Nc1ccc(Br)cc1)Nc1cnccn1,/,?,-0.7,?,?,/
COc1ccc(/C(C)=N/NC(=O)CNC(=O)c2ccco2)cc1,3.6%,2.1%,-4.1,-3.0%,-5.1%,8.9%
Nc1ncc(Br)cc1S(=O)(=O)NCCC(=O)Nc1cccc(Cl)c1,-5.1%,-3.6%,-61.1*,-13.1%,-19.8%,32.9%
O=C(Nc1ccc(N2CCN(C(=O)c3ccccc3)CC2)cc1)c1ccc([N+](=O)[O-])o1,-2.3%,?,-95.5*,1.84µM*,2.06µM*,23.7%
CCc1n[nH]c(=S)n1/N=C/c1ccccn1,-2.9%,7.2%,-9.4,-20.5%,5.4%,2.3%
CC(=O)Nc1ccc(S(=O)(=O)Nc2ccc(Cl)cn2)cc1,2.3%,0.0%,7.9,-5.0%,-6.2%,23.8%
Cc1ccc(Nc2nc(Oc3ccc(OCc4ccccc4)nn3)nc(N3CCOCC3)n2)cc1,-17.9%,?,?,?,?,8.0%
S=C(NCc1ccncc1)Nc1cccc(Cl)c1,0.0%,1.9%,-2.2,-15.3%,-7.6%,15.0%
COc1ccc(C=C2C(=O)OC(C)(C)OC2=O)cc1OC,0.0%,?,-0.7,-10.5%,-1.5%,29.0%
CCc1cc2c(=O)n(Cc3ccccc3)c(SC3CCOC3=O)nc2s1 (configuration not stated),4.2%,13.7%,8.9,?,?,10.6%
C=CCCO[C@@H]1O[C@@H](C)[C@H](O)C[C@H]1O,/,13.2%,-0.3,-0.9%,0.3%,/

# Source: PubChem (National Center for Advancing Translational Sciences (NCATS))
